High-throughput results from PubChem BioAssay.
The list is not random: actives were taken first. Their share in the collection is about 2.3%.
SENP8 block-1 – SENP8 protease inhibitors, primary screen, biochemical, luminescence; Sentrin-specific protease 8 (Homo sapiens), Q96LD8; purified SENP8, Z-RLRGG-aminoluciferin cleavage; inhibition, % at 10 µM; 1.2% of 330,000 active; AID 2540, 2010; in the data active means inhibition above about 50%
Target sequence (Q96LD8 whole entry, looked up): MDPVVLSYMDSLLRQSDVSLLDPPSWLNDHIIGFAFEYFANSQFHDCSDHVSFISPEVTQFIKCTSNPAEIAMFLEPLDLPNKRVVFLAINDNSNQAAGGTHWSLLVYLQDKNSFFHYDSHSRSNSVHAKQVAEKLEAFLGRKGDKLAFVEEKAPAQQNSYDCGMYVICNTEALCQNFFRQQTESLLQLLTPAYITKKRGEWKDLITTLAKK
HSP90 inh – HSP90 inhibitors, primary screen, cell lysate, luminescence; Heat shock protein HSP 90 (rabbit reticulocyte lysate; luciferase refolding); Rabbit reticulocyte lysate, luciferase refolding luminescence, 3 h; inhibition, % at 5.6 µM; 0.91% of 290,000 active; AID 1789, 2009;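 active means inhibition above the screen-wide mean plus 3 SD, computed separately per campaign, cut at about 16% in these data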;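 further: 0% = DMSO wells and 100% = 60 µM geldanamycin wells; inhibitors lower the luminescence because luciferase stays unfolded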
SENP7 block – SENP7 protease inhibitors, primary screen, biochemical, luminescence, uHTS; recombinant SENP7, Z-RLRGG-aminoluciferin luminescence, 40 min; inhibition, % at 5 µM; 1.5% of 330,000 active; AID 434973, 2010;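 active means inhibition above about 50% at the single test dose, limit read from the data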;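 further: plate controls were DMSO with enzyme for no effect and no enzyme buffer wells for full effect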
Target sequence (Q9BQF6 706-1050 limits assumed): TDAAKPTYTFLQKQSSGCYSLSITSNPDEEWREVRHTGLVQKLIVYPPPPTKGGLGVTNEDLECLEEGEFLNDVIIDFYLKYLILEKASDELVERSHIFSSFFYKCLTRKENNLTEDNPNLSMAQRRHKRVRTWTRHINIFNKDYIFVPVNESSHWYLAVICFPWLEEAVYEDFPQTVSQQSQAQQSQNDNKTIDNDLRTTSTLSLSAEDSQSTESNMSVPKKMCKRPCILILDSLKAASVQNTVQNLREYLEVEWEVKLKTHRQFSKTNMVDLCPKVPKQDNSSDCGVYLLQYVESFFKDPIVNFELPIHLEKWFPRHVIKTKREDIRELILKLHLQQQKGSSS
LGR2 antag – inhibitors of bursicon-induced LGR2 CRE-luciferase signal, primary screen, cell-based, HEK293, CRE-luciferase reporter, bursicon stimulation. Drosophila bursicon receptor LGR2 (rickets). bursicon-stimulated, 4 h. 0.35% of 380,000 active. AID 720647, 2013. inhibition, % at 9.99 µM;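 active means drop in luminescence signal, shown as inhibition above about 50% in the replicate tests, limit read from the data, passing the limit was not always enough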;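 further: agonist challenge used bursicon conditioned medium at about half maximal strength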
SENP8 block-2 – human SENP8 protease inhibitors, primary screen, biochemical, fluorescence, Nedd8 protein substrate, uHTS | Sentrin-specific protease 8 (Homo sapiens), Q96LD8 | recombinant SENP8 | inhibition, % at 20 µM | 0.64% of 360,000 active | AID 602440, 2012; in the data active means inhibition mostly above about 40%, no sharp cut-off; inactive means mostly below about 27%
SENP6 inh – SENP6 protease inhibitors, primary screen, biochemical, luminescence, uHTS; Recombinant SENP6 catalytic domain, aminoluciferin luminescence; inhibition, % at 10 µM; 1.8% of 330,000 active; AID 2599, 2010;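 active means inhibition above about 50% at the single tested dose, limit read from the data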;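 further: plate controls were DMSO wells with enzyme for no effect and DMSO wells lacking enzyme for full effect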
SENP8 confirm – SENP8 protease inhibitors, retest, confirmation, biochemical, luminescence, single concentration | shares compounds with SENP7 block | Recombinant SENP8, Z-RLRGG-aminoluciferin luminescence, 60 min | inhibition, % at 12.5 µM | 40% of 6,200 active;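 active means mean inhibition across replicates above about 50%, limit read from the data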
SENP6 confirm – SENP6 protease inhibitors, confirmation, biochemical, luminescence, single concentration; 58% of 6,200 active; shares compounds with SENP7 block; inhibition, % at 12.5 µM; recombinant SENP6, Z-RLRGG-aminoluciferin luminescence
SENP7 confirm – SENP7 protease inhibitors, retest, confirmation, biochemical, luminescence, single concentration | shares compounds with SENP7 block | recombinant SENP7, Z-RLRGG-aminoluciferin luminescence, 40 min | inhibition, % at 12.5 µM | 69% of 6,200 active | AID 488917, 2010
Casp3 select – caspase-3 protease inhibitors, confirmation, selectivity assay for SENP inhibitor project, biochemical, single concentration | 60% of 6,200 active | inhibition, % at 12.5 µM | shares compounds with SENP7 block | purified caspase-3, Z-DEVD-aminoluciferin luminescence, 60 min;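 active means mean inhibition above about 50%, limit read from the data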;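 further: plate controls were enzyme with DMSO for no effect and wells without caspase-3 for full effect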
Luc interf – counter-screen for SENP inhibitors: luminescence interference; shares compounds with SENP7 block; Pre-incubated SENP8/Z-RLRGG-aminoluciferin, luciferase luminescence interference; inhibition, % at 12.5 µM; 39% of 6,200 active; AID 488919;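 active means mean inhibition above about 50% when retested at one dose, limit read from the data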;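 further: plate controls were DMSO wells with completed reaction for no effect and substrate without enzyme for full effect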
Starred values were filed as active, the others as inactive; i = inactive; ? = inconclusive; . = no result shown.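 How the source made its calls, unless noted: active means mean inhibition above about 50% in the one-dose retest (limit read from the data); inactive means the rest.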

SMILES | SENP8 block-1 | HSP90 inh | SENP7 block | LGR2 antag | SENP8 block-2 | SENP6 inh | SENP8 confirm | SENP6 confirm | SENP7 confirm | Casp3 select | Luc interf
O=C(COC(=O)c1cccnc1Cl)c1ccc(Cl)cc1Cl | -3 | -2 | 67* | . | 7 | 85* | 45 | 36 | 88* | 78* | 74*
Clc1ccccc1-c1nnc(-c2ccc3c(c2)OCO3)o1 | 89* | 1 | 90* | -3 | -399 | 92* | 64* | 94* | 95* | 79* | 59*
C/C(=N\NS(=O)(=O)c1ccc(C(C)(C)C)cc1)c1ccccc1 | -6 | 2 | -13 | 8 | 7 | -22 | . | . | . | . | .
O=C(Nc1cc(C(F)(F)F)ccc1Cl)C(Sc1nnc(-c2cccs2)o1)c1ccccc1 (stereo not drawn) | 76* | -2 | 24 | -5 | 18 | 81* | 44 | 40 | 38 | 13 | 27
C[C@@H]1CCCCO[C@H](CN(C)CC2CCCCC2)[C@H](C)CN([C@H](C)CO)C(=O)c2cc(NS(=O)(=O)c3ccc(Cl)cc3)ccc2O1 | . | . | . | 26 | . | . | . | . | . | . | .
COc1ccc(N=Cc2cc(Cc3ccccc3Cl)cc([N+](=O)[O-])c2O)cc1OC | 22 | 2 | 10 | . | 31 | 45 | . | . | . | . | .
COCCNC(=O)C[C@H]1C[C@@H]2c3cc(NC(=O)Nc4ccc(F)cc4)ccc3O[C@@H]2[C@@H](CO)O1 | . | . | . | 13 | . | . | . | . | . | . | .
O=C(O)C1Cc2ccccc2CN1C(=O)c1ccccc1 (stereo not drawn) | -2 | 1 | 5 | . | 12 | -2 | . | . | . | . | .
CO[C@H]1CN(C)C(=O)c2cc(NC(=O)c3ccc(F)cc3)ccc2OC[C@@H](C)N(C(=O)CC2CC2)C[C@@H]1C | . | . | . | -5 | . | . | . | . | . | . | .
OCCNCc1cc(Br)ccc1OCc1ccc(Cl)cc1 | -11 | -3 | -8 | . | 16 | -5 | . | . | . | . | .
Cc1cccc(/C=N/NC(=O)C(C)Nc2cccc3ccccc23)n1 (stereo not drawn) | 78* | 4 | -5 | . | -20 | 88* | -20 | -6 | 0 | -6 | -3
CCCCCCCOc1ccc(-c2ccc(C#N)cn2)cc1 | -2 | 0 | -5 | 3 | -297 | -26 | . | . | . | . | .
C=CCn1c2ccccc2c(=O)c2cc(C#CC[C@@H](C)O)ccc21 | 37 | . | 30 | -97 | i | 56* | 59* | 59* | 76* | 52* | 33
CO[C@H]1CN(C)C(=O)c2cc(NC(=O)c3ccccc3F)ccc2OC[C@@H](C)N(CC2CCOCC2)C[C@@H]1C | . | . | . | -3 | . | . | . | . | . | . | .
CCc1nnc(NC(=O)CN2CCOCC2)s1 | -7 | -3 | 99* | 14 | 4 | -15 | 11 | 6 | 5 | 1 | 4
C[C@H](CO)N1C[C@H](C)[C@@H](CN(C)C(=O)NC2CCCCC2)Oc2ccc(NC(=O)CCCN(C)C)cc2C1=O | . | . | . | 10 | . | . | . | . | . | . | .
CCOc1ccc(/C=N/NC(=O)c2[nH]ncc2Br)c(O)c1 | 98* | 2 | 102* | ? | -7 | 99* | 99* | 100* | 103* | 99* | 52*
COc1ccc2nc(-c3ccc(F)cc3)sc2c1 | 74* | . | 97* | 92* | -476 | 97* | 95* | 97* | 101* | 95* | 78*
Cc1ccc(S(=O)(=O)/N=C2\C=C(Nc3ccc(O)cc3)C(=O)c3ccccc32)cc1 | 90* | . | 64* | . | 80* | 84* | 90* | 95* | 86* | 94* | 9
COc1ccc(Nc2nc3ccccc3s2)cc1 | 62* | -4 | 69* | -23 | 5 | 75* | 66* | 66* | 89* | 50* | 18
C[C@H]1CN([C@@H](C)CO)C(=O)c2c(c3ccccc3n2C)-c2ccccc2CO[C@H]1CN(C)Cc1cccc2c1OCCCO2 | . | . | . | 11 | . | . | . | . | . | . | .
COc1ccc(Br)c(C(=O)Nc2nc3ccccc3[nH]2)c1 | -28 | 1 | -6 | -71 | 11 | -30 | . | . | . | . | .
Cc1cc(=O)oc2cc(NC(=O)c3ccccc3C(=O)O)ccc12 | -3 | 6 | -3 | -16 | -289 | 1 | . | . | . | . | .
CC(=O)Nc1nc2cc3c(cc2s1)OCCO3 | 61* | 17* | 79* | 38 | 4 | 77* | 78* | 76* | 94* | 89* | 74*
[O-]/C(=C(\C(=S)Nc1cccc2ccccc12)[n+]1ccccc1)c1cccs1 | 12 | 0 | 23 | -9 | -362 | 56* | 7 | 12 | -6 | 4 | -2
SMILES | SENP8 block-1 | HSP90 inh | SENP7 block | LGR2 antag | SENP8 block-2 | SENP6 inh | SENP8 confirm | SENP6 confirm | SENP7 confirm | Casp3 select | Luc interf
O=C(Nc1ccccc1)Nc1ccc(C(=O)N2CCOCC2)cc1 | 61* | 9 | 82* | . | 19 | 59* | 81* | 81* | 97* | 93* | 82*
Cc1ccc2cccc(N)c2n1 | -2 | 1 | 55* | -12 | -6 | 52* | -2 | 5 | 5 | 11 | 8
CCOc1c(Cl)cc(C(=O)Nc2ccccc2C(=O)O)cc1Cl | 34 | -5 | 8 | . | -56 | 60* | 59* | 57* | 72* | 34 | 68*
COCCNC(=O)/C(C#N)=C/c1ccc(O)cc1 | 77* | -3 | 82* | 11 | 7 | 92* | 12 | 79* | 96* | 83* | 80*
COc1cccc(/C=C/C(=O)Nc2ccc3c(c2)OCCO3)c1OC | 62* | 21* | 76* | 61* | 6 | 33 | 79* | 77* | 91* | 71* | 79*
O=C(/C=C/c1ccco1)Nc1sc2c(c1C(=O)O)CCC2 | 84* | -1 | 44 | -5 | 9 | 92* | 91* | 90* | 99* | 94* | 92*
O=S(=O)(c1ccc(Cl)cc1)c1snnc1-c1ccccc1 | 5 | -2 | 1 | . | 21 | -14 | . | . | . | . | .
CO[C@@H]1CN(C)C(=O)c2ccc(NC(=O)C3CC3)cc2OC[C@@H](C)N(Cc2cccc(F)c2)C[C@H]1C | . | . | . | -1 | . | . | . | . | . | . | .
O=C(Oc1ccc(-c2cn3c(n2)SCC3)cc1)c1ccccc1 | 0 | 2 | 71* | . | 26 | 40 | 12 | 22 | 16 | 51* | 26
